In PubChem BioAssay one finds composite z-score, composite Z-score and z-score data, which are given here for 5 compounds.

In assay [1] the target is Albumin (Bos taurus) (UniProt P02769). In words: compounds binding labelled BSA control protein – biochemical, small-molecule microarray, Alexa647 label, 635/667 nm fluorescence, artefact control for SMM control protein annotation, profiling panel (AID 1118).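 Further: score merges 667 nm emission intensity and signal-to-noise per printed compound spot.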 Conditions: BSA-A647 binding, fluorescence 635 nm, higher = more signal.
Albumin (Bos taurus), sequence (P02769 whole entry, looked up): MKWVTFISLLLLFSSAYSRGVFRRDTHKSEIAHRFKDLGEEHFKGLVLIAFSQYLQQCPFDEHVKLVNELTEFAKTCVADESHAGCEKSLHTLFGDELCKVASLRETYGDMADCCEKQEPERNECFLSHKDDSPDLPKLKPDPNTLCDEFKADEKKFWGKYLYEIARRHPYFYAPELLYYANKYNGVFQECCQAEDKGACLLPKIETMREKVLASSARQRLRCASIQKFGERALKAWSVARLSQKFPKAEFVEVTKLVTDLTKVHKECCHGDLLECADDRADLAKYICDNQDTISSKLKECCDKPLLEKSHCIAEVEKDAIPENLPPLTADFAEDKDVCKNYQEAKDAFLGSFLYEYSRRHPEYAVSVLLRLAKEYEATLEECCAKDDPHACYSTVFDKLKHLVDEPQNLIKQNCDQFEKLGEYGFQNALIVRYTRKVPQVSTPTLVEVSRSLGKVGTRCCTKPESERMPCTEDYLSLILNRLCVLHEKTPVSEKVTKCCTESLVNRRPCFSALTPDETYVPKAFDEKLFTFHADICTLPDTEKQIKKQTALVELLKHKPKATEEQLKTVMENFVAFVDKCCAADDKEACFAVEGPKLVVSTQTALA
Assay [2] is described as follows: probe aXIP binding to arrayed compounds – biochemical, NeuroSMM set, 635/667 nm fluorescence, primary screen (AID 1119).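 Further: probe is the protein aXip251-270 applied at 1 µg/mL to compound-printed slides; binding of probe to printed compounds measured as 667 nm fluorescence plus signal to noise.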 The following applies: small-molecule microarray, higher = more signal, called active from +8 up or from −8 down.
Assay [3] in a line: probe aNOTCH3 binding on compound microarray – biochemical, small-molecule microarray, 635/667 nm fluorescence, primary screen (AID 1120).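 Further: probe is a biotin-tagged antibody raised against NOTCH3 rather than NOTCH3 protein; score merges spot fluorescence near 667 nm with spot signal to noise.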 Conditions: higher = more signal.
A short description of assay [4]: probe aNOTCH2 binding on compound microarray – biochemical, small-molecule microarray, 635/667 nm fluorescence, primary screen (AID 1121).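 Further: score merges feature fluorescence read at 667 nm with its signal to noise.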 The following applies: higher = more signal.
In assay [5] the target is Carbonic anhydrase 2 (Homo sapiens) (UniProt P00918). Description: compounds binding carbonic anhydrase 2 – biochemical, small-molecule microarray, Alexa647-labelled CAII, profiling panel (AID 1122). Conditions: CAII-A647 binding fluorescence, higher = more signal.
Assay [6] is described as follows: COS7 lysate on small-molecule microarray, probe aHis, 635 nm (AID 1123).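 Further: z-score combines 667nm fluorescence intensity with signal-to-noise per printed compound spot.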 The following applies: COS7 cell lysate, fluorescence, higher = more signal.
The nature of assay [7]: probe aLAP1 signal on lysate-treated microarray – cell lysate, small-molecule microarray, COS7 lysate, primary screen (AID 1124).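 Further: lysate comes from COS7 cells expressing LAP1 and is applied at 0.3 µg/mL; score merges spot fluorescence near 667 nm with signal-to-noise over triplicate slides.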 Conditions: probe aLAP1, fluorescence, higher = more signal.
In assay [8] the test system is Sam68 (KHDRBS1). In words: compounds binding KHDRBS1 protein – biochemical, small-molecule microarray, 635 nm fluorescence, primary screen (AID 1125).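 Further: score merges 667 nm channel intensity with signal to noise over triplicate slides.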 Conditions: higher = more signal.
Assay [9] deals with Chordin-like protein 2 (CHRDL2). Description: compounds binding chordin-like 2 – biochemical, small-molecule microarray, 635 nm fluorescence, primary screen (AID 1126).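 Further: printed compound slides probed with Chrdl2 protein at 4 µg/mL for 1 h at 4 C; score merges 667 nm emission intensity with signal to noise over three replicate slides.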 The following applies: fluorescence 635 nm, higher = more signal.
Assay [10] concerns the target Concanavalin-A (Canavalia ensiformis) (UniProt P02866). In words: compounds binding concanavalin A lectin – biochemical, small-molecule microarray, Alexa647 label, 635 nm, artefact control for SMM control protein annotation, primary screen (AID 1127).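 Further: z combines 667 nm emission intensity with signal-to-noise across three replicate slides.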 The following applies: ConA-A647 binding fluorescence, higher = more signal.
Assay [11] in a line: compounds binding Alexa647 anti-His antibody – biochemical, small-molecule microarray, 635 nm fluorescence, artefact control for SMM control protein annotation, primary screen (AID 1128).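 Further: score merges feature fluorescence with signal-to-noise for each printed compound spot.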 The following applies: higher = more signal.
For assay [12], the system named is Human papillomavirus type 1a E7 protein (residues 1-88). In words: HPV1a E7 small-molecule binders, primary screen, biochemical, small-molecule microarray, residues 1-88, 635 nm (AID 1129). Conditions: small-molecule microarray binding, fluorescence 635 nm; higher = more signal.
Assay [13] addresses Focal adhesion kinase 1 (Homo sapiens) (UniProt Q05397). In words: PTK2 protein binding on printed compound slides – biochemical, small-molecule microarray, 635/667 nm fluorescence, BSA, DTT, primary screen (AID 1130).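 Further: composite of spot emission at 667 nm and signal to noise over triplicate slides.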 The following applies: 635 nm fluorescence, higher = more signal.
Assay [14] deals with Fibrinogen (Alexa647-labelled). In words: Alexa647-fibrinogen binding to printed small molecules – biochemical, small-molecule microarray, 635/667 nm fluorescence, artefact control for SMM control-protein annotation, profiling panel (AID 1131).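 Further: z-score merges 667 nm fluorescence with per-spot signal-to-noise over triplicate slides.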 The following applies: fibrinogen-A647 binding fluorescence, higher = more signal.
Assay [15] addresses Follistatin (Homo sapiens) (UniProt P19883). In words: FST protein binding to printed compounds – biochemical, small-molecule microarray, 635/667 nm fluorescence, primary screen (AID 1132). Conditions: 635 nm fluorescence, higher = more signal.
Assay [16] addresses Fibroblast growth factor 2 (Homo sapiens) (UniProt P09038). In words: basic fibroblast growth factor binding to printed compounds – biochemical, small-molecule microarray, 635/667 nm fluorescence, primary screen (AID 1133). The following applies: FGF2, fluorescence 635/667, higher = more signal.
The nature of assay [17]: JC-1 mitochondrial potential readout, lung cancer cells – cell-based, A549, JC-1 fluorescence, basal, 24 h, 100 nL, profiling panel (AID 1138).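 Further: A549 lung adenocarcinoma cells under basal conditions with no added stimulus; test concentration not given here.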 Conditions: higher = more signal.
The subject of assay [18] is Lefty1. Description: Lefty1 protein binding to printed compounds – biochemical, small-molecule microarray, 635/667 nm fluorescence, primary screen (AID 1139). The following applies: fluorescence 635/667, higher = more signal.
In assay [19] the test system is wheat germ agglutinin (Triticum aestivum), Alexa647-labelled. Description: Alexa647-WGA lectin binding to printed small molecules – biochemical, small-molecule microarray, 635/667 nm fluorescence, artefact control for SMM control-protein annotation, profiling panel (AID 1140).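 Further: score merges 667 nm feature emission with signal to noise over triplicate slides.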 The following applies: WGA-A647 binding, 635 nm fluorescence, higher = more signal.
The target of assay [20] is Luciferin 4-monooxygenase (Photinus pyralis) (UniProt P08659). Description: inhibition of purified Photinus pyralis luciferase – biochemical, luminescence, purified enzyme, 2006 set, primary screen (AID 1141).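 Further: cell-free assay with purified firefly luciferase at 100 ng per well in PBS; test concentration not given here.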 The following applies: purified firefly luciferase, SteadyGlo luminescence, 30 min; higher = more signal, called active from +8 up or from −8 down.
Luciferin 4-monooxygenase (Photinus pyralis), sequence (P08659 whole entry, looked up): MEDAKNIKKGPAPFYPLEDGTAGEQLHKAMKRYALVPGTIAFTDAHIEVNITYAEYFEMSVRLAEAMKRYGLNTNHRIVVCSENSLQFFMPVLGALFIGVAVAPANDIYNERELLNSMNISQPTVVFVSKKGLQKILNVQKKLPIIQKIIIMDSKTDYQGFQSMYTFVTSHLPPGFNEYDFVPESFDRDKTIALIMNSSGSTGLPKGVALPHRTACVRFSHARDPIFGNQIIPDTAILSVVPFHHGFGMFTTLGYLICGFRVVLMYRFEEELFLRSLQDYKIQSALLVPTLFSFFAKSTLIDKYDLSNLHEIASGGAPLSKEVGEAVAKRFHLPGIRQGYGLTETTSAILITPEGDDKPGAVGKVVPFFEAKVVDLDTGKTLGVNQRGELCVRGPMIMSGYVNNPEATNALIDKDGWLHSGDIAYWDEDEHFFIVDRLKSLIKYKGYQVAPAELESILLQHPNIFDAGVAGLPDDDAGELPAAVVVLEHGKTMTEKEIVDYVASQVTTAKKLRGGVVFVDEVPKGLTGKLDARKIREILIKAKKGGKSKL

Activity calls are given as the source filed them.

Fibroblast growth factor 2 (Homo sapiens), sequence (P09038 whole entry, looked up): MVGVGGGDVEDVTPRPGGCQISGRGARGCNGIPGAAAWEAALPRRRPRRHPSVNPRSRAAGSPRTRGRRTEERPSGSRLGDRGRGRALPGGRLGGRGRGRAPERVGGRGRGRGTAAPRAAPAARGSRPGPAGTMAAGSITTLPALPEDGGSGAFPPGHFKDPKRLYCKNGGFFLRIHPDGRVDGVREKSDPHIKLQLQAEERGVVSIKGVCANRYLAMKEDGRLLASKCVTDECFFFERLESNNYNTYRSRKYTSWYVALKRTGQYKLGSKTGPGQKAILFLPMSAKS
Concanavalin-A (Canavalia ensiformis), sequence (P02866 whole entry, looked up): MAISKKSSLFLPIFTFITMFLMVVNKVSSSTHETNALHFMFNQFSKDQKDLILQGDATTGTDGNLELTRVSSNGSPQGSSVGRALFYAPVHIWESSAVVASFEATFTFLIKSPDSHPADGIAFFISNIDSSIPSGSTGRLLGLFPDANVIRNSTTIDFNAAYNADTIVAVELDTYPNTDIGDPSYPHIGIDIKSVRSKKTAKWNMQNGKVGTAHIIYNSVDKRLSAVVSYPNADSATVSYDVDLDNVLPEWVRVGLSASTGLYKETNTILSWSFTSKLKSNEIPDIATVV
Follistatin (Homo sapiens), sequence (P19883 whole entry, looked up): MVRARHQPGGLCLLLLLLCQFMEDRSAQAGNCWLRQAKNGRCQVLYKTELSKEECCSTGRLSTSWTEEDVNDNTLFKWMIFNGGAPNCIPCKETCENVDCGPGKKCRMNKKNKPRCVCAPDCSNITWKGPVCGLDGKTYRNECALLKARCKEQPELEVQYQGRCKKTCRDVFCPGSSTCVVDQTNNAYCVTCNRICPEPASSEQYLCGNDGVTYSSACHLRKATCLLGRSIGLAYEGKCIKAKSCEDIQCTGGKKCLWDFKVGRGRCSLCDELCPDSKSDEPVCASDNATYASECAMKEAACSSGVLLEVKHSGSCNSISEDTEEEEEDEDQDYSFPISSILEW
Focal adhesion kinase 1 (Homo sapiens), sequence (Q05397 whole entry, looked up): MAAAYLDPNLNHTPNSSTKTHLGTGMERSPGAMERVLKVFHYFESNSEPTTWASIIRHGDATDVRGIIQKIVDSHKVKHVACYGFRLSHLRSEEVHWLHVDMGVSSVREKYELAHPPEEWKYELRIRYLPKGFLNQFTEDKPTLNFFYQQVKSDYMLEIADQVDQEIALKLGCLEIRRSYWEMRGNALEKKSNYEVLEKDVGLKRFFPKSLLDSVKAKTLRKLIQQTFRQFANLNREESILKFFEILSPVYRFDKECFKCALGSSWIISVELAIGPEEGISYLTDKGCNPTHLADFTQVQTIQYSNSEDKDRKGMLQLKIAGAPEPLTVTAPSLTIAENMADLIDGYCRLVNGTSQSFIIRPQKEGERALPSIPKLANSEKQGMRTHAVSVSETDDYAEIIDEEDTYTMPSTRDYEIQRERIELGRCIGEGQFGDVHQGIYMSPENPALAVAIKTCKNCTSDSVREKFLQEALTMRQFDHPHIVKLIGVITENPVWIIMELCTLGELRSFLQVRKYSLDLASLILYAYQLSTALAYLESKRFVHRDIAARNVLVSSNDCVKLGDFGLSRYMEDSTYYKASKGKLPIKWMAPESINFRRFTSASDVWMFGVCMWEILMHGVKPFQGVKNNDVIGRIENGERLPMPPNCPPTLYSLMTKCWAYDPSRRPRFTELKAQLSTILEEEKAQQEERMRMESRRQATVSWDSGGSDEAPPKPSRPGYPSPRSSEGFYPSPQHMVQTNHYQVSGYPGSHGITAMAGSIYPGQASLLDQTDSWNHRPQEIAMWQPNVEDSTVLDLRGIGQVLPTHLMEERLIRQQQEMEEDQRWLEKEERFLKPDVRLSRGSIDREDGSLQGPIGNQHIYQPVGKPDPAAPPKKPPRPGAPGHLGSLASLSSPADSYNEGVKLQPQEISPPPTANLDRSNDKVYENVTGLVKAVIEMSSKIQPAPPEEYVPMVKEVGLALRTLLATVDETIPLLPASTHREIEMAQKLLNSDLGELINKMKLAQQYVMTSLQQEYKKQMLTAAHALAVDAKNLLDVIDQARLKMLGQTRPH

In the case of `COCC1C2CC[C@H]3C(OCc4ccc(OC)cc4)OC[C@]4(C)[C@H]3C2=C(CN4C(=O)OC(C)(C)C)[C@H](C)C1COC` (stereo not given in full), the composite z-score in [1] was 1; in [3], 0.249; in assay [4], -0.182; in [5], 0.796; in [6], 2.82; in assay [7], 0.534. Moreover, the composite z-score in assay [8] is 1.3; in assay [9], -0.355; in [10], 1.15; in [11], 0.565; in assay [12], 1.2; in assay [13], 2.09. Moreover, the composite z-score stood at 1.02 in assay [14]; 0.916 in assay [15]; 0.0753 in assay [16]; 0.757 in assay [18]; 0.819 in assay [19]. Besides, the composite Z-score in assay [2] was 0.709 (inactive). Moreover, the z-score in assay [17] was 2.48; in assay [20] it was -0.503 (inactive).
Regarding `COC(=O)[C@@]1(Cc2ccc(OC)cc2)[C@H]2c3cc(C(=O)N4CCCC4)n(Cc4ccc(OC(F)(F)F)cc4)c3C[C@H]2CN1C(=O)c1ccccc1`, the composite z-score in assay [1] was 0.943; in [3], 0.142; in assay [4], 0.194; in assay [5], -0.0687; in assay [6] it was -0.0543; in assay [7], -0.347. The composite z-score in assay [8] was -0.582; in [9] it was -0.818; in [10], 1.01; in assay [11] it was 1.36; in assay [12] it was -0.376; in assay [13], -0.438. The composite z-score in assay [14] is 1; in [15], 0.451; in assay [16], -0.702; in assay [18], -0.683; in assay [19] it was 1.09. Moreover, the composite Z-score in assay [2] was 0.308 (inactive). Moreover, the z-score in assay [17] was 0.691; in assay [20] it was 2.03 (inactive).
As to `CC(C)=CCCC(C)=CC(O)C1C=CC2C(=O)N(c3ccccc3)C(=O)C2N1Nc1ccccc1F` (stereo not given), the composite z-score in assay [1] is 0.846; in assay [3] it was 0.0258; in assay [4] it was -0.186; in assay [5] it was 0.662; in assay [6] it was 1.3; in assay [7], 0.561. For the same compound, the composite z-score was 1.13 in assay [8]; -0.308 in assay [9]; 1.14 in [10]; 1.55 in assay [11]; 1.03 in assay [12]; 0.789 in assay [13]. For the same compound, the composite z-score in [14] was 0.988; in assay [15] it was 0.462; in assay [16], -0.617; in assay [18], 0.278; in assay [19], 0.327. In addition, in assay [2], the composite Z-score was 0.0502 (inactive). Moreover, the z-score in assay [17] was -0.4; in assay [20], 2 (inactive).
Consider `COCCOC(=O)N1C(=O)[C@@]2(c3cc(C#CCCO)ccc31)[C@H](C(N)=O)[C@H]1C(=O)O[C@H](c3ccccc3)[C@H](c3ccccc3)N1[C@@H]2c1ccc(OCCO)cc1`, for which the composite z-score turned out to be 0.489 in assay [1]; 0.12 in [3]; 0.0248 in assay [4]; 0.354 in assay [5]; 2.21 in assay [6]; 0.667 in assay [7]. The composite z-score in assay [8] worked out at 1.29; in assay [9], 0.618; in [10] it was 1.15; in assay [11], 0.911; in assay [12], 1.19; in assay [13], 0.663. Moreover, the composite z-score in assay [14] was 0.877; in assay [15] it was 1.09; in [16], 0.805; in assay [18], 0.794; in assay [19] it was 0.583. Also, the composite Z-score in assay [2] was 0.206 (inactive). For the same compound, the z-score in [17] was -1.03; in assay [20], -1.17 (inactive).
For the compound `COC(=O)[C@@]1(Cc2ccccc2)[C@H]2c3cc(C(=O)N(C)C)n(CCn4cc([N+](=O)[O-])nc4C)c3C[C@H]2CN1C(=O)c1ccccc1`, the composite z-score in assay [1] is 0.89; in assay [3] it was 0.16; in assay [4] it was -0.0254; in assay [5], 0.888; in assay [6], 2.56; in [7], 0.697. Moreover, the composite z-score is 1.1 in [8]; -0.113 in [9]; 0.526 in assay [10]; 0.735 in assay [11]; 0.858 in assay [12]; 1.39 in assay [13]. The composite z-score in [14] was 0.989; in assay [15], 0.387; in assay [16], -0.163; in [18], 0.216; in assay [19], 1.1. For the same compound, the composite Z-score in [2] is 0.0327 (inactive). The z-score was -0.22 in assay [17] and -0.0637 (inactive) in [20].
